Experimental data from PubChem BioAssay AID687001 (Broad Institute, 2013).
Measured potencies and affinities stand elsewhere. Activity calls are given as the source filed them.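 The calls were made as follows: active = signal-lowering compounds whose fitted half-maximal concentration is at or below twice the top tested dose in every run; inconclusive = runs disagree, flat 30 to 70% inhibition, or poor curve fit; inactive = the rest.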

Molecular target: Protein S100-A4 (Homo sapiens) (UniProt P26447)
Assay: human S100A4 peptide interaction inhibition curves – biochemical, fluorescence polarization, cherry-picked hits, dose response (AID 687001)

Chain of Protein S100-A4 (Homo sapiens) (P26447 whole entry, looked up): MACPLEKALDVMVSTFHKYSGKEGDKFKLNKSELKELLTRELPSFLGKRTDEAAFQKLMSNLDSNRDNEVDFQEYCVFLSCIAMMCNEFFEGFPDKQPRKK

Row | SMILES | outcome
1 | COCCCNc1nc2ccccc2nc1NS(=O)(=O)c1cc(Cl)ccc1Cl | inactive
2 | CCc1nc2c(OCc3ccccc3OC)cccn2c1N(C)C(=O)C(C)C | inactive
3 | O=C(CN(Cc1ccco1)C(=O)c1cccc(F)c1)Nc1ccccc1C(F)(F)F | inactive
4 | CCCc1cn(CC[C@@H]2CC[C@H](NS(=O)(=O)c3ccccc3Cl)[C@@H](CO)O2)nn1 | inactive
5 | CC(OC(=O)CSCC(=O)Nc1ccc(Cl)cc1)C(=O)N(C)Cc1ccccc1 (centres undefined) | inactive
6 | COc1ccc(-c2cc(C(=O)NC3CC3)c3ccccc3n2)cc1 | inactive
7 | Cc1noc(C)c1NC(=O)N(C)C[C@H]1OCCCC[C@H](C)Oc2ccc(NS(=O)(=O)c3ccc(F)cc3)cc2C(=O)N([C@H](C)CO)C[C@@H]1C | inactive
8 | COc1ccc(CN(C)C[C@@H]2Oc3ccc(NS(=O)(=O)c4ccccc4)cc3CC(=O)N([C@H](C)CO)C[C@H]2C)cc1 | inactive
9 | Cc1oc(-c2ccc(Cl)cc2)nc1CS(=O)CC(=O)NCCCN1CCN(Cc2ccccc2)CC1 (centres undefined) | inactive
10 | COc1cc(S(=O)(=O)NCc2ccccn2)ccc1Cl | inactive
11 | C[C@H](CO)N1C[C@H](C)[C@@H](CN(C)CC2CC2)OCc2cnnn2CCCC1=O | inactive
12 | COc1ccc(-c2ccc3c(c2)[C@@H]2[C@@H](CCN2C(=O)NC2CCCC2)[C@H](CO)N3C)cc1 | inactive
13 | C[C@@H]1CN([C@H](C)CO)C(=O)c2cccc(NS(C)(=O)=O)c2O[C@@H]1CN(C)CC1CC1 | inactive
14 | Cc1ccc(S(=O)(=O)Nc2ccc(O)c3ccccc23)c(C)c1 | inactive
15 | Cc1ccc(CNS(=O)(=O)c2ccc(C)s2)cc1 | inactive
16 | CCCC(=O)Nc1ccc2c(c1)OC[C@H](C)NC[C@H](C)[C@H](OC)CN(C)C2=O | inactive
17 | Nn1c(SCc2ccccc2F)nnc1-c1cccnc1 | inactive
18 | O=C(CCN1CCCCC1)N[C@H]1CC[C@@H](CCNS(=O)(=O)c2ccc(Cl)cc2)O[C@H]1CO | inactive
19 | O=C(NCC[C@H]1CC[C@H](NS(=O)(=O)c2ccccc2)[C@@H](CO)O1)c1cc(Cl)cc(Cl)c1 | inactive
20 | CCN(CC)C(=O)Cn1ccc(NC(C)=O)nc1=O | inactive

Row | SMILES | outcome
21 | COCCn1c(SCC(=O)Nc2ccc(NC(C)=O)cc2)nc2ccccc2c1=O | inactive
22 | CCC(=O)N(C)C[C@H]1Oc2ncc(-c3ccc(C(=O)N(C)C)cc3)cc2C(=O)N([C@@H](C)CO)C[C@H]1C | inactive
23 | O=C(c1ccccc1)c1ccc(C(=O)N2CCN(c3ccccc3O)CC2)cc1 | inactive
24 | Cc1noc(C)c1S(=O)(=O)N(C)C[C@@H]1Oc2ccc(NC(=O)C3CC3)cc2CC(=O)N([C@@H](C)CO)C[C@H]1C | inactive
25 | COc1ccc(C(=O)OCc2nnc(-c3ccccc3)o2)cc1S(=O)(=O)N1CCOCC1 | inactive
26 | C[C@@H]1CN([C@H](C)CO)C(=O)CCCn2cc(nn2)CO[C@H]1CN(C)S(=O)(=O)c1ccc(Oc2ccccc2)nc1 | inactive
27 | Cn1cnc(CCNC(=O)C[C@@H]2CC[C@H]3[C@@H](COC[C@@H](O)CN3C(=O)C3CC3)O2)c1 | inactive
28 | CCOc1ccc(OCCNC(=O)c2cc(C3CC3)nc3c2cnn3C(C)C)cc1 | inactive
29 | COc1cc(/C=C2\SC(=S)N(NC(=O)c3ccccc3OC)C2=O)ccc1O | inactive
30 | Cc1nc2ccccc2nc1CC(O)(c1ccccc1)c1ccccc1 | inactive
31 | CCC(c1nc2ccccc2[nH]1)n1c(-c2cnccn2)nc2ccccc21 (centres undefined) | inactive
32 | C[C@H]1CCCCO[C@H](CN(C)C(=O)Nc2ccc(C(F)(F)F)cc2)[C@@H](C)CN([C@@H](C)CO)C(=O)c2cc(NS(=O)(=O)c3ccccc3)ccc2O1 | inactive
33 | C[C@H](CO)N1C[C@H](C)[C@@H](CN(C)S(=O)(=O)c2cccs2)OCCCC[C@H](C)Oc2ccc(NS(C)(=O)=O)cc2C1=O | inactive
34 | C[C@@H]1CN([C@@H](C)CO)C(=O)c2cc(C#C[C@@H](C)O)cnc2O[C@H]1CN(C)C(=O)Cc1ccncc1 | inactive
35 | COc1cc(C(=O)NCCc2ncccc2C)ccc1OC1CCN(C(C)=O)CC1 | inactive
36 | CN(C)C(CNC(=O)CCc1nc2cc(Cl)ccc2n(Cc2ccccc2)c1=O)c1ccccc1 (centres undefined) | inactive
37 | COc1ccc(NC(=O)N(C)C[C@H]2Oc3c(NC(=O)NC4CCCCC4)cccc3C(=O)N([C@H](C)CO)C[C@H]2C)cc1 | inactive
38 | CN(CC(=O)NCC(=O)Nc1ccc(F)cc1)CC(=O)Nc1ccc(Cl)c(C(F)(F)F)c1 | inactive
39 | C/C=C/c1ccc(C2[C@H]3CNC[C@@H]2N3S(=O)(=O)c2ccccc2C)cc1 (some centres undefined) | inactive
